This is an account of results in the supplement of paper PMC9492666.

Where a name gives a salt, the structure may show the parent alone.
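Note: viability read out with the CCK-8 kit in 96-well plates, screening a set of 303 compounds acting on lipid metabolism targets.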

In the assay the test system is MDA-MB-231. Kind of assay: relative cell viability, compound alone, vs DMSO (fraction of DMSO control); higher = less growth inhibition. Particulars: 72 h.
`COc1ccc(C(=O)/C=C/c2ccccc2)cc1` [4'-Methoxychalcone] displayed a relative cell viability of 0.889. The compound `CN(C)C(=O)Nc1cccc(-c2ccc(N(C)C)cc2)c1` [Atglistatin] had a relative cell viability of 0.83. The compound `Cc1nc2c([nH]1)c(=O)n(C)c(=O)n2Cc1ccco1` [Furafylline] had a relative cell viability of 0.924. The compound `COc1ccc(-c2cc(=O)c3c(O)c(OC)c(O)cc3o2)cc1OC` [Eupatilin] registered a relative cell viability of 0.739. As for `C=C(C)[C@@H]1CC[C@]2(CO)CC[C@]3(C)[C@H](CC[C@@H]4[C@@]5(C)CC[C@H](O)C(C)(C)[C@@H]5CC[C@]43C)[C@@H]12` [Betulin], the relative cell viability is 0.907.

The compound `COC(=O)c1sccc1S(=O)(=O)Nc1ccc(Nc2ccccc2)cc1OC` gave a relative cell viability of 0.871. In the case of `CC(C)[C@H]1CC[C@H](C(=O)N[C@H](Cc2ccccc2)C(=O)O)CC1` [Nateglinide] it was 0.869; in that of `CN(C)CCOC(=O)COc1ccc(Cl)cc1` [Meclofenoxate hydrochloride], 0.933; in that of `O=C(Nc1cccnc1)N1CCC(Cc2cccc(Oc3ccc(C(F)(F)F)cn3)c2)CC1`, 1.01. As for `CCCCCC=CC(=O)CCc1ccc(O)c(OC)c1` [6-Shogaol], the relative cell viability was found to be 0.978. In the case of `CC(C)CCC[C@@H](C)[C@H]1CC[C@H]2[C@@H]3CCC4=CC(=NO)CC[C@]4(C)[C@H]3CC[C@]12C` [Olesoxime] it was 0.789; in that of `NC(CO)C(=O)O` (racemic) [DL-Serine], 0.77; in that of `O=C(O)Cc1cccc(OCCCN(Cc2cccc(C(F)(F)F)c2Cl)CC(c2ccccc2)c2ccccc2)c1`, 1.11.

In turn, `O=C(O)C(=O)Nc1sc2c(c1C(=O)O)CCNC2` displayed a relative cell viability of 0.872. Compound `Cc1coc2c1C(=O)C(=O)c1c-2ccc2c(C)cccc12` [Tanshinone I] returned a relative cell viability of 0.51. As for `Cc1cc(C)c(S(=O)(=O)Nc2cccc(C(F)(F)F)c2)c(C)c1`, the relative cell viability amounted to 1.18. For `CC(=O)Nc1nc(C)c(S(=O)(=O)Nc2ccc(C(O)(C(F)(F)F)C(F)(F)F)cc2)s1`, the relative cell viability came out at 1.24.

On to `O=S(=O)(O)c1ccc2cc(N=Nc3cc(S(=O)(=O)O)c4cccnc4c3O)ccc2c1`, for which the relative cell viability was 0.851. As to `CCN(CC)c1ccc(C=NNC(=O)c2ccncc2)c(O)c1`, the relative cell viability worked out at 0.624. In the case of `CC(C)OC(=O)C(C(=O)OC(C)C)=C1SC=CS1` [Malotilate] it was 0.828. Regarding `O=C(c1ccc(-c2nc3ccc(F)cc3o2)cc1)N1CCN(C(=O)C2(O)CC2)CC1`, the relative cell viability worked out at 0.918. Take `Cc1nc2ccc(C(=O)N3CCC4(CC3)CC(=O)c3c(cnn3C(C)C)C4)cc2[nH]1`: the relative cell viability was found to be 0.859.

As to `O=C(O)CCCc1cc2cc(Cl)ccc2n1S(=O)(=O)c1ccc2ncsc2c1` [Lanifibranor], the relative cell viability turned out to be 1.07. The compound `C=C[C@H]1CN2CC[C@H]1C[C@@H]2[C@@H](O)c1ccnc2ccc(OC)cc12` [Quinidine sulfate] returned a relative cell viability of 1.02. Turning to `CC1(N)CCN(c2cnc(-c3cccc(Cl)c3Cl)c(N)n2)CC1` [SHP099 hydrochloride], the relative cell viability was 1.02.

In the case of `CC(C)[C@H](N=C(NS(=O)(=O)c1ccc(Cl)cc1)N1C[C@H](c2ccccc2)C(c2ccc(Cl)cc2)=N1)C(N)=O`, the relative cell viability stood at 0.893. Compound `Cn1c2cc([S+](C)[O-])sc2c2cnn(Cc3cccc(N)c3)c(=O)c21` (centres undefined) yielded a relative cell viability of 0.96.

`CC(=O)Oc1cc(C(F)(F)F)ccc1C(=O)O` [Triflusal] registered a relative cell viability of 0.982. `O=c1c(O[C@@H]2O[C@H](CO)[C@@H](O)[C@H](O)[C@H]2O)c(-c2ccc(O)cc2)oc2cc(O)cc(O)c12` [Astragalin]: the relative cell viability was determined as 0.984. In turn, `COC(=O)/C=C/c1cccc(N(Cc2ccc(-c3ccc(N(C)C)cc3)cc2)C(=O)C2CCCCC2)c1` [Fexaramine] yielded a relative cell viability of 0.924. Regarding `O=C(O)c1c[nH]c2cc(Cl)c(-c3ccc(C4(O)CCC4)cc3)cc12`, the relative cell viability was found to be 0.914. Turning to `O=C(/C=C/c1ccc(/C=C/C(=O)Nc2ccc(C3=NCCN3)cc2)cc1)Nc1ccc(C2=NCCN2)cc1`, the relative cell viability came to 0.765. Take `CCC(CC)CC1(C(=O)Nc2ccccc2SC(=O)C(C)C)CCCCC1` [Dalcetrapib]: the relative cell viability was 1.06. Take `CS(=O)(=O)c1ccc(-c2nnc(/C=C/c3nnc(-c4ccc(C#N)cc4)o3)n2-c2ccccc2Cl)nc1`: the relative cell viability was 0.851. As to `CC(C)(Oc1ccc(CCNC(=O)c2ccc(Cl)cc2)cc1)C(=O)O` [Bezafibrate], the relative cell viability turned out to be 0.823.

As to `CC1(C)CC[C@]2(C(=O)O[C@@H]3O[C@H](CO)[C@@H](O)[C@H](O)[C@H]3O)CC[C@]3(C)C(=CC[C@@H]4[C@@]5(C)CC[C@H](O[C@@H]6O[C@H](C(=O)O)[C@@H](O)[C@H](O)[C@H]6O)C(C)(C)[C@@H]5CC[C@]43C)[C@@H]2C1` [Chikusetsusaponin IVa], the relative cell viability was found to be 0.966. Compound `CCN(CC)C(=O)N1CCN(C)CC1` [Diethylcarbamazine citrate] yielded a relative cell viability of 0.856. `CC(C)(C)NC(=O)[C@H]1CC[C@H]2[C@@H]3CC[C@H]4NC(=O)C=C[C@]4(C)[C@H]3CC[C@]12C` [Finasteride]: the relative cell viability is 0.934. Regarding `N=C(N)NC(=N)NCCc1ccccc1` [Phenformin hydrochloride], the relative cell viability worked out at 0.868.
